# Compound activity as filed in PubChem BioAssay.
# NCOA2 inhibitor: human SRC2 (NCOA2) inhibition; Q15596; HEK293 GAL4-SRC2 luciferase reporter, luminescence; inhibition, % at 9 µM; 0.17% of 370,000 active; AID 651957;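 active = inhibition above the mean inhibition of all tested compounds plus 3 SD, set per campaign, cut at about 52% in these data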;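 note: 0% = DMSO treated cells and 100% = cells given Gossypol at 36 µM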
# NR2F2 inh: inhibitors of human COUP-TFII (NR2F2); HEK293T NGFI-A luciferase reporter, luminescence; 0.7% of 370,000 active; inhibition, % at 8.6 µM; AID 686940; P24468;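 active = inhibition above a per-plate cutoff, mean inhibition of test wells between control levels plus 3 SD, cut at about 38% in these data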;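 note: cells cotransfected with COUP-TFII expression vector driving the NGFI-A reporter; 0% = median of COUP-TF2 test wells and 100% = reporter-only cells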
# NCOA1 inh: inhibitors of human steroid receptor coactivator 1 (SRC1); HEK293 GAL4-SRC1 luciferase reporter, luminescence; inhibition, % at 3.6 µM; 0.12% of 360,000 active; AID 588354;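 active = inhibition above the campaign mean plus 3 SD, with each screening campaign given its own cutoff, cut at about 60% in these data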;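 note: 0% = DMSO treated cells and 100% = gossypol at 36 µM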
# SRC3 inh: human NCOA3 inhibition | Q9Y6Q9 | HEK293 GAL4-SRC3 luciferase reporter, luminescence | inhibition, % at 3.6 µM | AID 588352 | 0.17% of 360,000 active;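 active = inhibition above a per-campaign cutoff, the mean of all compounds plus 3 SD, cut at about 60% in these data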;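 note: 0% = DMSO-treated cells and 100% = gossypol-treated cells at 36 µM; higher means less SRC3-driven luciferase light from the GAL4 reporter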
# LRH-1 inv ag: NR5A2 inverse agonism in reporter assay; O00482; HEK293T StAR-luciferase reporter, LRH-1 transfected, 24 h; inhibition, % at 3.6 µM; 0.13% of 360,000 active;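 active = inhibition above the mean inhibition of all tested compounds plus 3 SD, cut at about 73% in these data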;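 note: 0% = DMSO wells and 100% = reporter-only cells lacking LRH-1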
# VP16 Luc counter: inhibits VP16 reporter, flagging COUP-TFII antagonist hits; shares compounds with NR2F2 inh; HEK293 Gal4-VP16 luciferase reporter, luminescence; inhibition, % at 8.5 µM; 25% of 2,500 active; AID 687007; in the data active = inhibition above about 13%
# NR2F2 inh conf: COUP-TFII (NR2F2) inhibition, confirmation assay; shares compounds with NR2F2 inh; HEK293 NGFI-A luciferase reporter, luminescence; inhibition, % at 8.5 µM; 45% of 2,500 active;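 active = mean inhibition over three repeats above a set limit taken from the earlier primary screen, cut at about 38% in these data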;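 note: 100% = cells given the luciferase reporter alone without the COUP-TF2 vector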
# * marks the source's active call; other numbers are inactive results; i = inactive; · = no result shown. Shown are actives, neighbours in structure and some others; about 0.81% of the full set was active somewhere.
SMILES,NCOA2 inhibitor,NR2F2 inh,NCOA1 inh,SRC3 inh,LRH-1 inv ag,VP16 Luc counter,NR2F2 inh conf
OC(C1=CC(=Cc2ccncc2)c2ccccc21)c1ccncc1 (stereo not drawn),-7.0,37.4*,-13.8,11.8,20.1,-6.2,-13.9
O=C(c1ccccc1)c1nn(-c2ccccc2)c(=O)cc1C(F)(F)F,-15.0,17.1,-11.8,11.8,1.6,·,·
Nc1ncnc2c(C3OC(CO)C(O)C3O)scc12 (stereo not drawn),50.9,67.0*,65.6*,83.9*,96.2*,22.2*,22.7
Cc1cc(Cl)ccc1OCCCC(=O)NO,35.7,51.8*,10.4,25.2,-33.3,-6.5,47.2*
CSc1nc(C)cc(SCC(=O)N/N=C/c2ccccc2)n1,-22.2,9.4,-5.7,18.4,-16.7,·,·
Cc1ccc(F)cc1CNC(=O)c1cc(COc2ccc3ncccc3c2)on1,21.2,41.1*,1.1,14.7,-3.9,6.1,49.5*
COc1cc(OC)nc(C(NC(=O)C2CCN(Cc3c[nH]c4ccccc34)CC2)c2ccc(Cl)cc2)n1 (stereo not drawn),7.9,-17.2,0.4,-0.6,8.0,·,·
O=c1c2ccccc2sc2ccc(C#CC3(O)CCCCC3)cc12,84.9*,95.8*,92.7*,92.5*,90.9*,90.0*,105.0*
Cc1ccc(NC(=O)c2cc3c(s2)CCCC3)cc1S(=O)(=O)Nc1ccccc1Cl,3.7,40.4*,19.2,14.9,23.2,0.9,23.1
Nc1c(C(=O)Nc2ccc3c(c2)OCCO3)nnn1Cc1ccc(Cl)cc1,-46.6,-25.8,-91.8,-81.4,-162.1,·,·
Cc1ccc(-c2noc(CSc3nnc(-c4ccncc4)n3-c3ccc(C)cc3)n2)cc1,6.7,-0.8,-1.4,-11.6,-1.2,·,·
O=C(COc1ccc(Cl)cc1Cl)Nc1ccccn1,82.1*,89.4*,62.5*,58.9,50.8,63.9*,82.2*
O=C(c1ccccc1)C1CCN(C(=O)c2cccs2)CC1,26.7,10.8,25.5,18.8,10.7,·,·
Cc1cccn2cc(-c3ccc(NC(=O)Cc4ccccc4)cc3)nc12,0.1,54.0*,7.4,-16.3,-10.7,0.4,-16.5
CC1CN(c2nc3ccccc3nc2SCC(=O)N2CCN(S(=O)(=O)c3ccc(F)cc3)CC2)CC(C)O1 (stereo not drawn),3.5,24.6,·,·,·,·,·
CSc1ccccc1NC(=O)COc1ccc(Cl)cc1Cl,-26.3,2.8,-27.0,-23.7,-18.2,·,·
COc1ccc(C(=O)C2CCN(c3ncnc4sccc34)CC2)cc1,·,76.2*,·,·,·,4.5,68.3*
COc1ccc(C[C@@H]2OC3(C=CC(=O)C=C3)O[C@H]2Cc2ccc(OC)cc2)cc1,·,·,i,-371.5,56.3,·,·
Cc1ccccc1Cn1c(C)nc2ccccc21,35.0,47.5*,31.0,23.6,37.0,3.4,46.1*
COc1ccc2c(c1)C(CC(C)=O)N(c1ccc(-c3cnc(OC)nc3)cc1)C(c1ccsc1)=C2 (stereo not drawn),-3.6,-4.8,·,·,-12.9,·,·
O=C(Cc1cc(=O)[nH][nH]1)N/N=C/c1ccccc1C(F)(F)F,-18.6,0.0,·,·,·,·,·
Cc1noc(C)c1CSCC(=O)NCCN1C(=O)S/C(=C\c2ccccc2F)C1=O,-2.9,3.0,-17.9,13.2,-2.5,·,·
CCCCN1CC(=O)N2[C@H](C[C@@]3(n4ccc5ccccc54)c4ccccc4N(S(=O)(=O)c4ccccc4)[C@@H]23)C1=O,13.6,16.5,·,·,·,·,·
CC(CCCC(C)(C)O)NC(=O)c1cc(COc2ccc3ncccc3c2)on1 (stereo not drawn),23.3,59.8*,17.8,24.1,34.3,10.3,48.5*
Cc1ccc(Oc2ccccc2NC(=O)CSCC(=O)Nc2cc(C)on2)cc1,0.3,62.2*,42.5,4.1,15.3,3.7,48.7*
SMILES,NCOA2 inhibitor,NR2F2 inh,NCOA1 inh,SRC3 inh,LRH-1 inv ag,VP16 Luc counter,NR2F2 inh conf
CCN1CCN(c2cc(C)c3cc(NC(=S)N4CCCC(C)C4)ccc3n2)CC1 (stereo not drawn),29.0,46.1*,19.9,39.6,31.8,26.1*,35.0
Cc1nc(N2CCN(C(=O)COc3ccccc3C)CC2)c2c3c(sc2n1)CCCC3,·,75.7*,·,·,·,-7.5,-17.5
N#Cc1cc(-c2ccccc2)[nH]c1-c1nccc2ccccc12,19.9,49.8*,-1.7,17.4,16.6,-3.9,13.3
Cc1cc(Cl)c(S(=O)(=O)N2CCCCCC2)cc1OCC(=O)NC1CCCCC1,-15.8,-5.6,7.8,0.4,13.4,·,·
COc1ccc(-c2ccc3oc(-c4ccc(OC)cc4)c(C#CCO)c3c2)cc1,9.5,45.2*,-57.2,-128.7,8.0,-4.6,69.8*
CN(C)c1ccc(N=Nc2nc3ccccc3n2C)cc1,14.0,60.6*,-2.4,25.8,-31.9,7.2,22.4
CC(=O)c1cccc(NC(=O)C(C)OC(=O)c2cccc(-n3cnnn3)c2)c1 (stereo not drawn),-13.7,6.5,-2.2,-2.7,19.3,·,·
Cc1cc(C)n(CCNC(=O)c2cc(COc3ccc4ncccc4c3)on2)n1,24.6,23.4,1.6,12.1,18.8,·,·
Cc1cc(Cl)c(S(=O)(=O)NC2CCCC2)cc1OCC(=O)NC1CCCCC1,13.5,52.7*,16.9,17.0,6.4,2.7,52.7*
CCCCNc1nc2c(c(=O)[nH]c(=O)n2C)n1CCCc1ccccc1,-2.2,-1.3,-4.0,8.8,-2.7,·,·
CCOC(=O)c1ccc(-c2ccc(N3C(c4ccsc4)=Cc4ccc(F)cc4C3c3c[nH]c4ccc(C#N)cc34)cc2)cc1F (stereo not drawn),78.8*,56.0*,·,·,19.8,-4.8,-0.4
COc1cccc(/C=N/Nc2ccc(C(=O)O)cc2)c1O,79.3*,69.1*,75.8*,79.4*,46.0,65.1*,92.1*
Cc1ccc(C)c(N2CCN(C(=O)CCS(=O)(=O)c3ccc4c(c3)NC(=O)CO4)CC2)c1,39.6,42.5*,27.6,37.3,29.9,5.0,22.6
Cc1cccc(OCC(=O)Nc2ccncc2)c1C,11.0,39.3*,3.3,-9.9,45.6,-8.5,31.6
CC(=O)Nc1ccc(NC(=O)CS(=O)(=O)c2cn(CC(=O)N3CCC(C)CC3)c3ccccc23)cc1,-12.2,-21.4,-0.8,1.2,5.2,·,·
c1ccc(-c2nc(NCc3cccnc3)c3oc4ccccc4c3n2)cc1,5.1,10.4,-15.1,-11.3,46.9,·,·
COc1ccc(S(=O)(=O)Nc2cc3c4c(c2)C(C)C(=O)N4CCC3)cc1OC (stereo not drawn),·,·,-5.0,6.6,-8.8,·,·
CCCCN(CC)C(=O)c1ccc(Cl)c(Cl)c1,8.9,-5.4,3.1,1.6,-7.3,·,·
